{
  "source": "PubChem BioAssay (NCATS)",
  "note": "Records with an inconclusive call do not appear. Activity calls are given as the source filed them. Calls come from the whole dose curve; as a rule, active = well fitted inhibition curve with a large enough effect; inconclusive = small, poorly fitted or top-dose-only effect; inactive = no such curve, though single readings can be large or run the other way. Numbered stars: 1 amine (or outer) side, 2 acyl side, 3 side chain; on linkers, the order of the positions; unused ones are H or OH. Bridge positions count the residues as written; N and C are the ends. Square brackets hold non-standard residues; d marks the D form. Peptide text beside a SMILES is read from it. * marks the point of attachment. ξ: configuration not given here. ΔAla(E,3-NHCONH2) = NC(=O)N/C=C(/N)C(=O)O; X1 = NC1=NCCC(C(N[*:1])C(=O)[*:2])N1; ξβ3hOrn = NCCCC(N)CC(=O)*; Dap = NC[CH](N)C(=O)O",
  "data": [
    {"target": "Cytochrome P450 3A4 (Homo sapiens) (UniProt P08684)", "sequence (P08684 whole entry, looked up)": "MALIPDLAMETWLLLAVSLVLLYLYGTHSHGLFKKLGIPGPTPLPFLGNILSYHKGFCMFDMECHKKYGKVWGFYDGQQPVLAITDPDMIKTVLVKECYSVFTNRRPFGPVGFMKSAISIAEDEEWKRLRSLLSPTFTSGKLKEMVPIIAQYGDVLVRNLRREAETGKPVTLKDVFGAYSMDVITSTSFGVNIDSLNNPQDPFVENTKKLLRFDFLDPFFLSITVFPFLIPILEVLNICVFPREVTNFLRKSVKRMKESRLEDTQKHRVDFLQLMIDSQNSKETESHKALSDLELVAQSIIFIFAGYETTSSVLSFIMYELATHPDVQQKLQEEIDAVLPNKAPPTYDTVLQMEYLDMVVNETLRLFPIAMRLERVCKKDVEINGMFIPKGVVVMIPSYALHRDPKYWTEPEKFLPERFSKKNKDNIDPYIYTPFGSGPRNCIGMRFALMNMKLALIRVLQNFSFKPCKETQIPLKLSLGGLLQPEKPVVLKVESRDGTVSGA", "assay": "qHTS Assay for Inhibitors and Substrates of Cytochrome P450 3A4 (AID 884); note: % is set by controls: 0 for no effect and ±100 for the full control effect; nearly all actives have a fitted effect of over 50% in size", "details": "recombinant CYP3A4, Luciferin-PPXE luminescence; series mostly up to 57.1 µM; activity change, negative = inhibition: at the top concentration", "procedure,_shortened": "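20 nM human CYP3A4 with 25 uM Luciferin-PPXE (at KM) in 200 mM KPO4, preincubated 10 min with compound; NADPH regeneration started a 60 min RT reaction. Luciferin detected by luminescence, normalized to 57 uM ketoconazole as full inhibition.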", "values": [
      {"smiles": "CC1CC[C@@]2(OC1)OC1CC3C4CC[C@H]5CC(O)CC[C@@]5(C)C4CC[C@]3(C)C1C2C", "note": "(stereo not given in full)", "activity change, negative = inhibition": "0.373% (inactive)"},
      {"smiles": "CC(=O)OCC(=O)[C@@]1(O)CCC2C3CCC4=CC(=O)CC[C@@]4(C)[C@]3(F)C(O)C[C@]21C", "note": "(stereo not given in full)", "activity change, negative = inhibition": "-19.9% (inactive)"},
      {"smiles": "CC(CCC(=O)O)C1CCC2C3CC(O)[C@@H]4CC(O)CC[C@]4(C)C3CC[C@@]12C", "note": "(stereo not given in full)", "activity change, negative = inhibition": "-8.28% (inactive)"},
      {"smiles": "CC1CCC(C(C)(C)O)CC2=C1CCC2C", "note": "(stereo not given)", "activity change, negative = inhibition": "-1.66% (inactive)"},
      {"smiles": "NCCC(O)C(=O)NC1C[C@@H](N)[C@H](O[C@@H]2OC(CN)C(O)C(O)C2O)C(O)[C@H]1O[C@H]1OC(CO)C(O)C(N)C1O", "note": "(stereo not given in full)", "activity change, negative = inhibition": "-4.98% (inactive)"},
      {"smiles": "CC(C)CC(NC(=O)CN)C(=O)NC(Cc1ccccc1)C(=O)O", "note": "(stereo not drawn) (H-Gly-Leu-Phe-OH; configuration not given here)", "activity change, negative = inhibition": "0.158% (inactive)"},
      {"smiles": "CC(=O)OC1CCC2(C)C(=CC=C3C2CCC2(C)C3CCC2C(C)/C=C/C(C)C(C)C)C1(C)C", "note": "(stereo not given)", "activity change, negative = inhibition": "-2.11% (inactive)"},
      {"smiles": "COc1cc2c3cc1Oc1cc(ccc1O)CC1c4c(cc(OC)c(O)c4Oc4ccc(cc4)CC3N(C)CC2)CC[N+]1(C)C", "note": "(stereo not given)", "activity change, negative = inhibition": "-12.3% (inactive)"},
      {"smiles": "CCOC(=O)c1c(C)cc(O)c(C)c1O", "activity change, negative = inhibition": "-20.9% (inactive)"},
      {"smiles": "CC1(C)OC2C(CO)OC(n3cnc4c(=O)[nH]c(N)nc43)C2O1", "note": "(stereo not given)", "activity change, negative = inhibition": "-7.92% (inactive)"},
      {"smiles": "COc1ccc(-c2cc(=O)c3c(O)c(OC)c(OC)c(OC)c3o2)cc1", "activity change, negative = inhibition": "-25.6% (inactive)"},
      {"smiles": "NCCCC(N)CC(=O)NCC1NC(=O)C(CO)NC(=O)C(N)CNC(=O)C(C2CCN=C(N)N2)NC(=O)/C(=C\\NC(N)=O)NC1=O", "note": "(stereo not drawn) (H-[Dap]S[Dap](ξβ3hOrn)[ΔAla(E,3-NHCONH2)][X1]; lactam 1-C; configuration not given here)", "activity change, negative = inhibition": "-9.56% (inactive)"},
      {"smiles": "COc1ccc(/C=C/c2cc(O)cc(O[C@H]3OC(CO)C(O)C(O)C3O)c2)cc1", "note": "(stereo not given in full)", "activity change, negative = inhibition": "-20.1% (inactive)"},
      {"smiles": "CC(=O)OCC(=O)[C@]1(O)C(OC(C)=O)CC2C3CCC4=CC(=O)C=C[C@@]4(C)[C@]3(F)C(O)C[C@]21C", "note": "(stereo not given in full)", "activity change, negative = inhibition": "-26.8% (inactive)"},
      {"smiles": "COc1ccc(C2OC3C(CO)OC(n4cnc5c(=O)[nH]c(N)nc54)C3O2)cc1", "note": "(stereo not given)", "activity change, negative = inhibition": "-27.6% (inactive)"},
      {"smiles": "C[C@@]12CCC(O)C[C@H]1CCc1ccccc12", "note": "(stereo not given in full)", "activity change, negative = inhibition": "17.6% (inactive)"},
      {"smiles": "CCOc1ccc(C(=O)c2ccc(OC)c(O)c2O)cc1", "activity change, negative = inhibition": "-12% (inactive)"},
      {"smiles": "CC(=O)NC(CC(=O)O)C(=O)NC(CCC(=O)O)C(=O)O", "note": "(stereo not drawn) (Ac-Asp-Glu-OH; configuration not given here)", "activity change, negative = inhibition": "6.38% (inactive)"},
      {"smiles": "CC1CCC(C(C)C)[C@H](OC(=O)c2ccccc2)C1", "note": "(stereo not given in full)", "activity change, negative = inhibition": "-3.92% (inactive)"},
      {"smiles": "CC(C(=O)O)C1CCC2C3CC=C4CC(O)CC[C@@]4(C)C3CC[C@]12C", "note": "(stereo not given in full)", "activity change, negative = inhibition": "-7.49% (inactive)"},
      {"smiles": "CC1(C)OC2C[C@](O)(C(N)=O)C[C@H](O)[C@H]2O1", "note": "(stereo not given in full)", "activity change, negative = inhibition": "-2.58% (inactive)"},
      {"smiles": "OCC1OC(n2cnc3c(NCc4ccco4)ncnc32)C(O)C1O", "note": "(stereo not given)", "activity change, negative = inhibition": "5.24% (inactive)"},
      {"smiles": "[N-]=[N+]=NCC1OC(n2cnc3c(=O)[nH]c(N)nc32)C(O)C1O", "note": "(stereo not given)", "activity change, negative = inhibition": "-9.45% (inactive)"},
      {"smiles": "COc1ccc(-c2cc(=O)c3c(O)cc(O[C@@H]4OC(COC5OC(C)C(O)C(O)[C@@H]5O)C(O)C(O)C4O)cc3o2)cc1", "note": "(stereo not given in full)", "activity change, negative = inhibition": "-18.8% (inactive)"},
      {"smiles": "CC(=O)C1CCC2C3CC=C4CC(O)CC[C@@]4(C)C3CC[C@]12C", "note": "(stereo not given in full)", "activity change, negative = inhibition": "-2.62% (inactive)"},
      {"smiles": "CC1CC[C@@]2(OC1)OC1CC3C4CC=C5CC(O)CC[C@@]5(C)C4CC[C@]3(C)C1C2C", "note": "(stereo not given in full)", "activity change, negative = inhibition": "17.7% (inactive)"},
      {"smiles": "CC1CCC(C(C)C)[C@H](O)C1", "note": "(stereo not given in full)", "activity change, negative = inhibition": "-1.51% (inactive)"},
      {"smiles": "CC(=O)OCC(=O)C1CCC2C3CC=C4CC(O)CC[C@@]4(C)C3CC[C@]12C", "note": "(stereo not given in full)", "activity change, negative = inhibition": "20.3% (inactive)"},
      {"smiles": "CCC1OC(=O)C(C)[C@@H](O[C@H]2C[C@@](C)(OC)C(O)C(C)O2)C(C)[C@@H](O[C@@H]2OC(C)CC(N(C)C)C2O)[C@](C)(O)CC(C)/C(=N\\OCOCCOC)[C@H](C)C(O)[C@]1(C)O", "note": "(stereo not given in full)", "activity change, negative = inhibition": "-53.1% (inactive)"},
      {"smiles": "C/C=C1\\C2C=C(C)C[C@@]1(N)c1ccc(=O)[nH]c1C2", "activity change, negative = inhibition": "-13% (inactive)"},
      {"smiles": "CC(C)(O)CCC(O)[C@@](C)(O)C1CC[C@]2(O)C3=CC(=O)C4CC(O)C(O)C[C@]4(C)C3CC[C@]12C", "note": "(stereo not given in full)", "activity change, negative = inhibition": "-11.8% (inactive)"},
      {"smiles": "C=C(C)C1CC=C(CO)CC1", "note": "(stereo not given)", "activity change, negative = inhibition": "5.1% (inactive)"},
      {"smiles": "CC1CCC2(OC1)OC1CC3C4CC[C@@H]5CC(O)CC[C@@]5(C)C4CC(=O)[C@]3(C)C1C2C", "note": "(stereo not given in full)", "activity change, negative = inhibition": "2.29% (inactive)"},
      {"smiles": "CC(=O)NC1C(O)C[C@@](O)(C(=O)O)OC1[C@@H](O)C(O)CO", "note": "(stereo not given in full)", "activity change, negative = inhibition": "-10.2% (inactive)"},
      {"smiles": "O=C(Cc1ccccc1)NO", "activity change, negative = inhibition": "-2.92% (inactive)"},
      {"smiles": "CCC(C(N)=O)c1ccccc1", "note": "(stereo not given)", "activity change, negative = inhibition": "-10.8% (inactive)"},
      {"smiles": "CC1=C2C(O)C(=O)OC3CC4C(C)(C)C(=O)C=C[C@]4(C)C(CC1)[C@@]23C", "note": "(stereo not given in full)", "activity change, negative = inhibition": "-2.33% (inactive)"},
      {"smiles": "O=C(O)c1cc2cc(Cl)ccc2[nH]1", "activity change, negative = inhibition": "-8.89% (inactive)"},
      {"smiles": "CC(C)CC(N)C(=O)NC(C)C(=O)O", "note": "(stereo not given)", "activity change, negative = inhibition": "-15.3% (inactive)"},
      {"smiles": "NCC1CCCCC1CC(=O)O", "note": "(stereo not given)", "activity change, negative = inhibition": "12.3% (inactive)"}
    ]}
  ]
}
